Sampled rows, rich in hits. Any-hit rate of the full collection: about 12%.
SARS PLP yeast: SARS-CoV PLP inhibition in yeast; 0.19% of 330,000 active; S. cerevisiae expressing SARS-CoV PLpro, growth rescue; AID 485353; Potency, µM (doses to about 32.9 µM), without a hit: at the top dose activity, positive = growth rescue, actives largely listed as activators; calls by dose curve; also: 0% is about no effect; nearly all actives have a fitted effect of over 55% in size
Sm TGR block: blocks Schistosoma mansoni thioredoxin glutathione reductase. Potency, µM (series often up to 114 µM), for inactives: at the highest dose activity change, negative = inhibition, usual class: inhibitors. purified TGR, DTNB reduction, TNB absorbance 405 nm. 3% of 360,000 active. Q962Y6; also: % is scaled to controls: 0 for no effect and ±100 for the full control effect; nearly all actives have a fitted effect of over 60% in size
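First, TGR (20 nM dispensed) and NADPH were mixed with compound. Second, a 15 min room-temperature incubation followed. Third, further NADPH and then DTNB were added to start the reaction. Finally, TNB absorbance was monitored kinetically.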
Pf growth 96h: P. falciparum growth inhibition at 96 hour, primary screen for plastid delayed-death inhibitors; Potency, µM (series often up to 28.7 µM), for the others: at the top dose activity change, negative = inhibition, hits mostly inhibitors; P. falciparum luciferase reporter growth, 96 h; 6.9% of 320,000 active; also: % is scaled to controls: 0 for no effect and ±100 for the full control effect
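96 h incubation, 37 C, 5% CO2, of luciferase-reporter P. falciparum-infected RBCs (2% hematocrit, 0.05% parasitemia final) with test compounds; endpoint luminescence.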
Pf growth 48h: P. falciparum growth inhibition at 48 hours (one generation); P. falciparum luciferase growth in erythrocytes, 48 h; Potency, µM (titrated, usually from 28.7 µM), inactives show at the top dose activity change, negative = inhibition, usual class: inhibitors; 5.9% of 310,000 active; also: % is scaled to controls: 0 for no effect and ±100 for the full control effect
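Luciferase-expressing parasites in RBCs, 2% Hct / 0.1% parasitemia final; RPMI 1640 + 0.5% Albumax; 37 C, 5% CO2, one generation; luminescence read-out, lower signal = inhibition.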
* = called active by the depositor; i = inactive; ? = inconclusive; . = no result shown. Unless noted, calls follow the shape of the dose curve; as a rule, active = well fitted curve in the direction sought with a large enough effect; inconclusive = small, poorly fitted or top-dose-only effect, or another doubt; inactive = no such curve, though single readings can be large; an effect the other way counts as inactive or inconclusive. Potency is read from the fitted curve at half-maximal effect.

SMILES | SARS PLP yeast | Sm TGR block | Pf growth 96h | Pf growth 48h
COc1ccc(C(=O)NC(Nc2ccc(C)cc2)C(Cl)(Cl)Cl)cc1 (stereo not drawn) | -4% | 1% | 41% | ?
COc1ccc(N2CCN(C(=O)CCCn3nnnc3CN3CCOCC3)C(C)C2)cc1 (stereo not drawn) | 4% | -21% | 12µM* | -9%
Cc1nn(-c2ccccc2)c(N2CCCC2)c1/C=N/NC(=S)Nc1ccccc1C(F)(F)F | -22% | -5% | 4.7µM* | ?
CCn1ccnc1CN1CCCC(C(=O)c2ccc3cc(OC)ccc3c2)C1 (stereo not drawn) | -3% | 0% | ? | 2.9µM*
NS(=O)(=O)c1ccc(NC(=O)C2CCCO2)cc1 (stereo not drawn) | 7% | 36% | . | 4%
COc1cc(C2Nc3ccccc3-c3nnc(SCc4ccc(C)cc4)nc3O2)cc(OC)c1O (stereo not drawn) | . | -29% | . | .
Cc1ccc(OCCC(=O)OCC(=O)Nc2ccccc2)cc1 | -7% | -9% | 6% | 2%
COc1ccccc1CNC(=O)CCc1c(C)c2cc3c(C)c(C)oc3cc2oc1=O | . | 5% | . | .
O=C(COC(=O)c1ccc(Cl)nc1)NC1CCCc2ccccc21 (stereo not drawn) | 17% | . | . | .
COc1ccc(C(CC(=O)Nc2cc(OC)cc(OC)c2)n2cccc2)cc1 (stereo not drawn) | 17% | -18% | ? | 13µM*
CC1CCN(CCc2nc3cc(NC(=O)COc4ccc([N+](=O)[O-])cc4)ccc3n2C)CC1 | 1% | -6% | ? | 3.7µM*
COc1cc(CCC(=O)Nc2ccc(S(=O)(=O)NC3=NCCCCC3)cc2)cc(OC)c1OC | -1% | 1% | 10µM* | -29%
Cc1ccc(OCC(=O)N/N=C/c2ccco2)cc1 | -8% | -14% | -6% | .
CCN1CCN(C(=O)Nc2ccc(Cc3ccc(NC(=O)N4CCN(CC)CC4)cc3)cc2)CC1 | -1% | 1% | 10µM* | ?
O=C(O)Cn1c(C(=O)Nc2nc(-c3ccccc3Cl)cs2)cc2ccccc21 | . | . | ? | -14%
CC(C)(C)n1nnnc1C(c1cccs1)N(Cc1ccccc1)Cc1cccnc1 (stereo not drawn) | 4% | 7% | -21% | ?
CCCc1cc(=O)oc2cc(C)cc(OC(C)C(=O)NCc3ccccn3)c12 (stereo not drawn) | 4% | -3% | 2.3µM* | 2.6µM*
CCOc1ccc(N2CC(C(=O)NCC(=O)Nc3ccc(F)c(F)c3F)CC2=O)cc1 (stereo not drawn) | 0% | 32µM* | -27% | -20%
CCCSc1nnc(CSc2nc(C)cc(C)n2)n1C | 4% | 1% | 10µM* | -12%
Cc1ccc(S(=O)(=O)N2CCOCC2)cc1NC(=O)CSCc1c(C)noc1C | 1% | 0% | -7% | -5%
Oc1cc[c]([Hg][Cl])cc1 | . | . | 1.5µM* | 1.9µM*
O=C(NC1CCCCC1)c1nn2c(C(F)(F)F)cc(-c3ccco3)nc2c1Br | 6% | 25µM* | -10% | 16%
CCN(CC)c1nn2c(=O)c(C(=O)NCc3ccc(F)cc3)cnc2s1 | . | 3% | . | .
COc1ccccc1CCNC(=O)C(=O)NCC1OCCN1S(=O)(=O)c1ccc(C)cc1 (stereo not drawn) | -5% | 5% | -8% | ?
O=C(O)c1ccc(NC(=O)c2ccc3c(c2)C(=O)N(c2ccccc2)C3=O)cc1 | 1% | 20% | 5% | 19%
SMILES | SARS PLP yeast | Sm TGR block | Pf growth 96h | Pf growth 48h
O=C1c2ccccc2C(Nc2ccc3c(c2)OCCO3)N1c1ccc(Cl)cn1 (stereo not drawn) | -5% | -9% | 32% | .
CCc1sc(C(=O)NCc2ccco2)cc1Br | -12% | ? | 10µM* | 1%
CCOc1ccc(S(=O)(=O)Nc2ccc(C(=O)N/N=C/c3c(C)nn(-c4ccccc4)c3N3CCCC3)cc2)cc1 | 17% | 0% | ? | ?
N#Cc1ccc[n+](CC(=O)c2ccc(Cl)cc2)c1 | -3% | -19% | 7.4µM* | -3%
CCCc1nnc(NC(=O)c2cn(CC)c3cc(N4CCN(C)CC4)c(F)cc3c2=O)s1 | 1% | -8% | 1.2µM* | 0.37µM*
CC(NS(=O)(=O)c1ccc2c(c1)CCN2C(=O)CCCC(=O)O)c1ccccc1 (stereo not drawn) | . | 5% | . | .
CC(NS(=O)(=O)c1ccc(Br)cc1)C(c1cccs1)N1CCN(C)CC1 (stereo not drawn) | 5% | -4% | ? | -21%
COCc1ccc(C(=O)N2CCCC(C(=O)c3ccc(Cl)cc3C)C2)o1 (stereo not drawn) | -5% | 32µM* | ? | 6%
CCSc1ccccc1C(=O)N1CCCC1 | 9% | 0% | . | -1%
O=S(=O)(c1ccc(N=C2NN=C(c3cc(F)ccc3F)CS2)cc1)N1CCOCC1 | -2% | -1% | ? | 2.3µM*
C#CCOCCOCCOCCNc1nc(N2CCN(C(=O)[C@H]([C@@H](C)CC)n3cc([C@@H](N)Cc4ccc(O)cc4)nn3)CC2)nc(N2CCN(C(=O)[C@H]([C@@H](C)CC)n3cc([C@@H](N)CC(C)C)nn3)CC2)n1 | -1% | -23% | 1.5µM* | 1.9µM*
CC1CCN(CC(=O)Nc2ccc(C(=O)N3CCCCC3)cc2)CC1 | 4% | 2% | 3.3µM* | 0%
Cc1ccc(C(=O)Nc2nnc(CC(=O)N/N=C/c3ccncc3)s2)cc1 | 3% | -13% | ? | 183%
COc1ccc(C2C(C(=O)Nc3ccc4c(c3)OCCO4)c3ccccc3C(=O)N2C)cc1 (stereo not drawn) | -2% | -1% | ? | 5.2µM*
O=C(NCCO)c1cc2c([nH]c3ccccc32)c(-c2ccc(F)cc2)n1 | 2% | -13% | 15µM* | ?
Cc1ccc(NC(=O)C(=O)NCc2ccc(Cl)cc2)cc1 | . | 19% | . | .
COc1ccc(S(=O)(=O)N2CCN(c3cnccn3)CC2)cc1OC | 4% | . | . | .
O=C(NCc1nc2cccnc2n1Cc1ccc(F)cc1)c1ccccc1C(F)(F)F | . | -2% | . | .
CC1Cc2cc(S(=O)(=O)CCC(=O)Nc3ccc(F)cc3)ccc2N1C(=O)C1CC1 (stereo not drawn) | . | 0% | . | .
Cc1ccccc1C(=O)OCC(=O)NCC1COc2ccccc2O1 (stereo not drawn) | 1% | -1% | 37% | -7%
O=C(Nc1ccc(CN2CCOCC2)cc1)c1ccc(Br)cc1 | 5% | 0% | 24% | 36%
COC(=O)c1c(-c2ccccc2)csc1NC(=O)c1c(-c2ccccc2)noc1C | -1% | 3% | ? | 13µM*
O=C(NCc1ccccc1Cl)c1ccncc1 | -2% | -19% | -11% | 5%
COc1ccccc1NC(=O)c1ccc2c(O)c(S(=O)(=O)c3ccccc3)c(=O)[nH]c2c1 | -4% | 2% | 12µM* | 26%
Cc1nnc(SCc2c(Cl)cccc2Cl)n(N)c1=O | -5% | 4% | 1% | -6%
CCOC(=O)c1c(-c2ccc(C)cc2)csc1NC(=O)c1cc2ccccc2oc1=O | . | 14µM* | ? | ?
CCC1=C2CC[C@H]3C(=O)N(c4ccccc4)C(=O)[C@H]3[C@H]2[C@@]2(C)C(=NCc3ccccc3)OC(=O)N2C1=O | -2% | -25% | ? | ?
C[C@@H]1CC=C[C@H]2[C@H]1C(=O)N(Cc1ccccc1)[C@H]2c1ccc(F)c(-c2ccc(N(C)C)cc2)c1 | -3% | ? | 12µM* | ?
COc1ccc2[nH]cc(CCN=C3SCC(=O)N3C)c2c1 | 6% | 6% | 12µM* | .
